Measurements taken from ChEMBL document CHEMBL3988442, “University of Dundee, Small-Polar-MMV Screening Library” (2021).
For part of these data: Results with a measured potency or affinity are listed apart.

What was measured:
Set-up in all cases: scale not given: direction of the effect not stated beside the values
[1] = target: Protein translocase subunit SecA (Escherichia coli (strain K12)) (UniProt P10408); assay: Assay to Identify E. coli SecA ATPase Inhibitors; type: functional; details: 30 µM
Protein translocase subunit SecA (Escherichia coli (strain K12)), sequence (P10408 whole entry): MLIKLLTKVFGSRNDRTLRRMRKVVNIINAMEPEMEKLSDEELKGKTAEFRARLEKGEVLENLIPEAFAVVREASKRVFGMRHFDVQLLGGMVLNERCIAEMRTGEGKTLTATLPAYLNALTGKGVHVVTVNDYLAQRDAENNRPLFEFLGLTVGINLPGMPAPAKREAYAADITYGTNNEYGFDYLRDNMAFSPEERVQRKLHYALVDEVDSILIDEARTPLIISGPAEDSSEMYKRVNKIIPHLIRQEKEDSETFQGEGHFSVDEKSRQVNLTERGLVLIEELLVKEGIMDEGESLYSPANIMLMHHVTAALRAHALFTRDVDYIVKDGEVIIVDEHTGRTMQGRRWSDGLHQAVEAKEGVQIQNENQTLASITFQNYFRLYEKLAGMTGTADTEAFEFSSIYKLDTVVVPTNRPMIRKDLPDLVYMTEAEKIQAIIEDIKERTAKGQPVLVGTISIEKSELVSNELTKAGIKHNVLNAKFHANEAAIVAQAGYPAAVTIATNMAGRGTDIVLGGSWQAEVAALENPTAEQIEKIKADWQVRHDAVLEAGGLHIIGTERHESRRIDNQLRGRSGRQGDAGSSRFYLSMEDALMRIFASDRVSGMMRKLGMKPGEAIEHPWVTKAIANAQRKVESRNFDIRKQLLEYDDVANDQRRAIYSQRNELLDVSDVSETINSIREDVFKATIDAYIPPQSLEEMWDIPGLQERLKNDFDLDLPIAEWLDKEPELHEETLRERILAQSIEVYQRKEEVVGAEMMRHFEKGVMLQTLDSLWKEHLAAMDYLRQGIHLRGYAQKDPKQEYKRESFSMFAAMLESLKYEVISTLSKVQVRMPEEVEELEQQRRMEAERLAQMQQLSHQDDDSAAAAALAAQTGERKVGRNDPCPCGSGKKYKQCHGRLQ

[2] = target: T1, Ubiquitin-activating enzyme e1, putative (Leishmania donovani (strain BPK282A1)) (UniProt E9BSI1); assay: Leishmania donovani Ubiquitin Activating Enzyme (LdE1); type: functional; details: 30 µM
T1 sequence (whole entry): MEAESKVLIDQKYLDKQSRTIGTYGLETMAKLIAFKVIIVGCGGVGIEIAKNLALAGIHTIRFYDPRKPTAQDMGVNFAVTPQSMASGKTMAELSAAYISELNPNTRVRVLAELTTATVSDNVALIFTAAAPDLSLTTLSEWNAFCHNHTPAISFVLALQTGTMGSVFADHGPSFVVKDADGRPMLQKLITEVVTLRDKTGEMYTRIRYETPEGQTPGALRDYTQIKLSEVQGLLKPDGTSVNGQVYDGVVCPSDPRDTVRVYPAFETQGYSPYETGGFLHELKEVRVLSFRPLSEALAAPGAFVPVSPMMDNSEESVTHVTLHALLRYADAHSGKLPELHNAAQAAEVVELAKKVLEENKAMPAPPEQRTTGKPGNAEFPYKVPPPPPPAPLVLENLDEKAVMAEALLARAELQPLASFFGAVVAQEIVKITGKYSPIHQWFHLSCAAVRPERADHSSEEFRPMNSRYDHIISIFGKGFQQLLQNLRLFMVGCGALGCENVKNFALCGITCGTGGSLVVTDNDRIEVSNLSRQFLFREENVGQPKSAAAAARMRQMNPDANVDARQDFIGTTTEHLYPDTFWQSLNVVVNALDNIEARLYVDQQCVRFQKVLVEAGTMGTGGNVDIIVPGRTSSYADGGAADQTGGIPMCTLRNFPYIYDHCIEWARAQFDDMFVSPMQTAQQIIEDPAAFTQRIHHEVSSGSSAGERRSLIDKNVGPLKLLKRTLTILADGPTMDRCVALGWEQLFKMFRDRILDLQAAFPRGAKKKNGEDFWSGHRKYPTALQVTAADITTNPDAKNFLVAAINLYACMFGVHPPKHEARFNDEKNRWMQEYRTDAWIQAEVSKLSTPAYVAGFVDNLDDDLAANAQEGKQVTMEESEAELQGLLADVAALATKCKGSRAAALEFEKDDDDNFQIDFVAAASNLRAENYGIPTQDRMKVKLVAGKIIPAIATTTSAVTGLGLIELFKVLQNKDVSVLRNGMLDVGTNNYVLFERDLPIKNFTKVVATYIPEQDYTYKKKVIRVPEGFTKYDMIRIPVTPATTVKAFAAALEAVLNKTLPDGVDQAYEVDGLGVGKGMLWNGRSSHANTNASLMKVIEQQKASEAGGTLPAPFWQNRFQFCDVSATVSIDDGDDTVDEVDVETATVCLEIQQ

[3] = target: AMP-activated protein kinase, AMPK (Homo sapiens) (UniProt P54646+O43741+P54619+Q9UGJ0+Q9Y478+Q13131+Q9UGI9); assay: AMP-dependent Kinase enzyme assay. An in vitro enzyme assay that detects ADP turnover that is directly proportional to AMPK activity. This uses naive AMPK that is activated during the assay with MK-8722; type: functional; details: 30 µM
[4] = target: Sialic acid-binding Ig-like lectin 9 (Homo sapiens) (UniProt Q9Y336); assay: Hs-Siglec9 ALPHAscreen SOP 20170721; details: 10 µM
Sialic acid-binding Ig-like lectin 9 (Homo sapiens), sequence (Q9Y336 whole entry): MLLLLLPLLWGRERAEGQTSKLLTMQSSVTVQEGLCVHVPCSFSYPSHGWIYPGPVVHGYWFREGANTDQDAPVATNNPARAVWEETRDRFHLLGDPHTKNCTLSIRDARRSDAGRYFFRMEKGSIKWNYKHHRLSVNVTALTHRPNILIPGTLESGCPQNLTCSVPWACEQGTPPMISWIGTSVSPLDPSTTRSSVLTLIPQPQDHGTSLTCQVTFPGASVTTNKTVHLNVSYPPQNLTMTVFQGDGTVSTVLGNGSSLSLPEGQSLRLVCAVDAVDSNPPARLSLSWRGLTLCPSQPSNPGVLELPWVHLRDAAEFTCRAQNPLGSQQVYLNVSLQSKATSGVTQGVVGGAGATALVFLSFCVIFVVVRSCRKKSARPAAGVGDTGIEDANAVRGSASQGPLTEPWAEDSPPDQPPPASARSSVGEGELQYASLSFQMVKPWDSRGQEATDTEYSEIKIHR

[5] = test system: Trypanosoma cruzi; assay: Trypanosoma cruzi phosphomannomutase and mannose-1-phosphate guanylyltransferase assay; type: functional; details: 10 µM
[6] = target: T2, Arginase-2, mitochondrial (Homo sapiens) (UniProt P78540); assay: in vitro enzyme assay to detect the production of urea directly proportional to the activity of Arginase II; type: functional; details: 33.3 µM; also: in the data most compounds retested in dose-response had high values
T2 sequence (whole entry): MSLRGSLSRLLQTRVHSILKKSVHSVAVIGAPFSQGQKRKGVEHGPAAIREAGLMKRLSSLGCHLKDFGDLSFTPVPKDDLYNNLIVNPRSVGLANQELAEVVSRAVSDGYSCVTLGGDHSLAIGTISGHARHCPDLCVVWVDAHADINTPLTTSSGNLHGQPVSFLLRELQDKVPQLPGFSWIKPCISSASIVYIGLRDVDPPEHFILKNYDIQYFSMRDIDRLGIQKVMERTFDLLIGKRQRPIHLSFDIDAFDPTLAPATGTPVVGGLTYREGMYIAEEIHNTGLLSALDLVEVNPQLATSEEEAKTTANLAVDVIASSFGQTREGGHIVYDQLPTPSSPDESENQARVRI

[7] = target: T3, Proteasome subunit beta (Trypanosoma cruzi) (UniProt O96673); assay: Trypanosoma cruzi proteasome chymotrypsin-like activity (TcProtChymo) assay.; also: in the data most compounds retested in dose-response had high values; type: functional; details: 9.37 µM
T3 sequence (whole entry): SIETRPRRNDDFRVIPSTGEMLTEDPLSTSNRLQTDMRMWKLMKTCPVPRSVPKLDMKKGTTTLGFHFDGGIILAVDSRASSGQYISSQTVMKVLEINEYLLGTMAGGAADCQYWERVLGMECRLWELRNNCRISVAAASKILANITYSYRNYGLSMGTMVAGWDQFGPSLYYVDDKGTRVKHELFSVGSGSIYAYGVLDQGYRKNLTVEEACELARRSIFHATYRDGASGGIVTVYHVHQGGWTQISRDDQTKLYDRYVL

[8] = species on record: Homo sapiens; assay: To identify inhibition of the IFN signalling (Jak-Stat) pathway via expression of an eGFP reporter gene under the control of an IFN-stimulated response element (ISRE) containing MxA promoter.; type: functional; details: 30 µM
[9] = target: T4, Tyrosyl-tRNA synthetase, putative (Trypanosoma cruzi (strain CL Brener)) (UniProt Q4DSP6); assay: Trypanosoma cruzi tyrosyl tRNA synthetase (TcYRS) _High Tyrosine SOP; type: functional; details: 30 µM; also: in the data most compounds retested in dose-response had high values
T4 sequence (whole entry): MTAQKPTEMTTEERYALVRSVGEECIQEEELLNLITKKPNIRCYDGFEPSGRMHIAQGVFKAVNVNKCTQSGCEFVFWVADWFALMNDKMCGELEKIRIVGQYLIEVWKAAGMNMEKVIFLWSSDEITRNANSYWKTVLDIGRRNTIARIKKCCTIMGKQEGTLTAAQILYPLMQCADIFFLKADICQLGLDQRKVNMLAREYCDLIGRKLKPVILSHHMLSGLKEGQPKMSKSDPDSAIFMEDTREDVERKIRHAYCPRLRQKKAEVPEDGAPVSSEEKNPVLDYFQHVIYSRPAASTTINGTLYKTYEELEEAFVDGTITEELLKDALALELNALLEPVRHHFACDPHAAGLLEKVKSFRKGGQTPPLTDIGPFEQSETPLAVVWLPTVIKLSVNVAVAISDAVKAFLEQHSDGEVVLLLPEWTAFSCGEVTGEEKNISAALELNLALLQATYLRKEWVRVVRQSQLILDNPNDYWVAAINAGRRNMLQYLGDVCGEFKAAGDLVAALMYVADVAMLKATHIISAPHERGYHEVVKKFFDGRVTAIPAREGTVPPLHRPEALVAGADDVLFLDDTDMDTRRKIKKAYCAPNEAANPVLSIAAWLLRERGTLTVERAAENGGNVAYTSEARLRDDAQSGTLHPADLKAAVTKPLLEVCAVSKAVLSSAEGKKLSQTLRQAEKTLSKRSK

[10] = target: T4, Tyrosyl-tRNA synthetase, putative (Trypanosoma cruzi (strain CL Brener)); assay: Trypanosoma cruzi tyrosyl tRNA synthetase (TcYRS) SOP; type: functional; details: 30 µM
[11] = target: Chromo domain-containing protein 1 (Saccharomyces cerevisiae (strain ATCC 204508 / S288c) (Baker's yeast)) (UniProt P32657); assay: ScCHD-1 Enzyme Inhibition Assay; type: functional; details: 30 µM; also: in the data most compounds retested in dose-response had high values
Chromo domain-containing protein 1 (Saccharomyces cerevisiae (strain ATCC 204508 / S288c) (Baker's yeast)), sequence (P32657 whole entry, the tested form may be a part): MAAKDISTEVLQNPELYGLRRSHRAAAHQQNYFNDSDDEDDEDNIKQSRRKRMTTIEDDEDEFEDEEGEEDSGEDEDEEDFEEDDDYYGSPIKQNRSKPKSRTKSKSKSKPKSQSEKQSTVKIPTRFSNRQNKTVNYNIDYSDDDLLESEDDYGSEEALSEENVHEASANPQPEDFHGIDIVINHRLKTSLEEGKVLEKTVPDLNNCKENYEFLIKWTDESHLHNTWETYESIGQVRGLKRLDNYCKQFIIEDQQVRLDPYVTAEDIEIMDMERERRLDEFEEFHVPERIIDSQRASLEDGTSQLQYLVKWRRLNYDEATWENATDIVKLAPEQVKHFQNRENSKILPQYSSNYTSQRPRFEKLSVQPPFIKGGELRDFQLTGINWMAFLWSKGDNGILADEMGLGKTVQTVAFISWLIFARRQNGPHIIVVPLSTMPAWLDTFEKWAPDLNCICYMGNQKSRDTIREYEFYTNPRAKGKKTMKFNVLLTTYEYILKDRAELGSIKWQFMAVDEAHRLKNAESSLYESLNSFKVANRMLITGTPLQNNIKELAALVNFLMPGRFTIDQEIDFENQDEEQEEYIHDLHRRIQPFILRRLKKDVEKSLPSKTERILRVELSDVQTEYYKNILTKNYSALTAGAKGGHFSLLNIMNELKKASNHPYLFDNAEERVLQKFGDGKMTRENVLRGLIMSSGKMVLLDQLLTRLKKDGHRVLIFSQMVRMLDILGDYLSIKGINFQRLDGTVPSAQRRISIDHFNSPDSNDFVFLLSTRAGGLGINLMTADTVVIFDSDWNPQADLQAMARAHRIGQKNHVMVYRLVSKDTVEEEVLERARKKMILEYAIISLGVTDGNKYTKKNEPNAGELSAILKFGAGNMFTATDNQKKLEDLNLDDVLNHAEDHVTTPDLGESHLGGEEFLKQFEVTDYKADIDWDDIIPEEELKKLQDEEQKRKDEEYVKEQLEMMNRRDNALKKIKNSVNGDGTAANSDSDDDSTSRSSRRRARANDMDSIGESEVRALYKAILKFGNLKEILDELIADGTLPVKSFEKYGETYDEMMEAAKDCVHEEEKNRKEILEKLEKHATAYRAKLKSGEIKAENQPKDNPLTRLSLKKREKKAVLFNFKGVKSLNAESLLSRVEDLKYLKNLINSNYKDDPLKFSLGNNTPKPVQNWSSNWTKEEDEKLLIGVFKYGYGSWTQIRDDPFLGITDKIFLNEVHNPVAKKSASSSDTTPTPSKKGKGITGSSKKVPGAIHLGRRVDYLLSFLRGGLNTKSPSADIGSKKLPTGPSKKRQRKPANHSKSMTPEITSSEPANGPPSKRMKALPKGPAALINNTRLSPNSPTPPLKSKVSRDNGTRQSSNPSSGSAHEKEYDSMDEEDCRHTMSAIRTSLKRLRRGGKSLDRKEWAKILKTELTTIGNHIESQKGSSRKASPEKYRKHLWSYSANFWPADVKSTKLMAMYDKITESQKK

Row | SMILES | Percent Effect [1] | Percent Effect [2] | Percent Effect [3] | Percent Effect [4] | Percent Effect [5] | Percent Effect [6] | Percent Effect [7] | Percent Effect [8] | Percent Effect [9] | Percent Effect [10] | Percent Effect [11]
1 | CN1CCN(C(=O)[C@@H]2CCO[C@@H]3CCN(c4ncccn4)C[C@@H]32)CC1 | -0.254% | 13.3% | 0.0211% | 0.601% | 2.7% | -48.9% | 8.21% | -18.8% | 7.29% | 17.5% | -7.16%
2 | COc1ccc(OC)c(NC(=O)c2nc3ccccc3n(C)c2=O)c1 | 1.79% | -15.6% | 3.42% | -2.14% | 0.888% | 3.23% | 9.22% | 3.54% | 1.06% | 14.1% | -7.41%
3 | Cc1ccc(CN(CCCn2ccnc2)Cc2c[nH]cn2)s1 | -8.11% | 9.46% | -4.5% | 6% | 0% | 1.62% | 11.4% | 9.27% | 9.68% | 14.3% | -25.7%
4 | Cc1nc(NCc2ccc(C)o2)cc(C(=O)N2CCOCC2)n1 | -5.2% | 15.6% | -13.8% | 14.3% | 9.14% | -55.2% | 10.5% | 4.67% | 4.3% | 8.64% | -6.33%
5 | CCN(CC)Cc1ccc(C(=O)N2CCN(CC(C)O)CC2)cc1 (centres undefined) | -4.12% | 0% | -3.46% | 8.13% | -0.472% | -2.81% | -4.5% | -2.61% | 4.43% | 1.24% | 0.847%
6 | Cc1cnc2n(c1=O)CC(C(=O)Nc1cccc3cccnc13)CS2 (centres undefined) | -3.5% | -2.74% | -76.9% | -1.76% | 5.88% | 0.455% | 8.87% | 5.24% | 1.07% | 0% | -2.86%
7 | CC(NC(=O)CNCCn1cccn1)c1ccc2c(c1)CCCC2 (centres undefined) | -8.2% | 13% | -1.74% | 15.8% | 3.37% | -6.41% | 9.46% | -3.61% | 12.6% | 26.8% | -9.3%
8 | Cc1cnn(CC2CN(Cc3nccn3C)CCO2)c1 (centres undefined) | -2.86% | 5.41% | -4.03% | 2.01% | -1.95% | 3.14% | 1.44% | 8.74% | 6.93% | 11% | -1.23%
9 | CN1Cc2c(C(=O)Nc3cccnc3)ncn2-c2ccccc2S1(=O)=O | -1.38% | -5.48% | -2.46% | 4.18% | 0% | -4.39% | 7.79% | -3.68% | 0% | 6.17% | 0.964%
